Data published in PubChem BioAssay (NCI).
The panel holds about 83,000 compounds, 20% with a hit somewhere; the sample as a whole holds those more often.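 For each line, cells grew in 96-well plates with the test compound present at a single concentration for 48 hours.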 A number with no mark means an inactive call. Calls of active or inactive are those of the source. The calls were made as follows: active = growth percent below 10; inactive = the rest.

Legend:
Assay in all cases: NCI-60 one-dose screen, 48 h (100 = growth as untreated, 0 = no growth, -100 = all killed)
Settings in all cases: 10 µM
[1] = system: NCI-H23 lung
[2] = system: NCI-H226 lung
[3] = system: NCI-H322M lung
[4] = system: HOP-62 NSCLC
[5] = system: NCI-H460 lung
[6] = system: HOP-92 NSCLC
[7] = system: NCI-H522 lung
[8] = system: A549/ATCC NSCLC
[9] = system: 786-0 renal
[10] = system: COLO 205 colon
[11] = system: DU-145 prostate
[12] = system: K-562 leukemia
[13] = system: MALME-3M melanoma
[14] = system: MDA-MB-231 breast
[15] = system: RXF 393 renal
[16] = system: SF-268 CNS
[17] = system: SF-295 CNS
[18] = system: SF-539 CNS
[19] = system: UACC-257 melanoma
[20] = system: M14 melanoma

| Structure (SMILES) | growth [1] | growth [2] | growth [3] | growth [4] | growth [5] | growth [6] | growth [7] | growth [8] | growth [9] | growth [10] | growth [11] | growth [12] | growth [13] | growth [14] | growth [15] | growth [16] | growth [17] | growth [18] | growth [19] | growth [20] |
| --- | --- | --- | --- | --- | --- | --- | --- | --- | --- | --- | --- | --- | --- | --- | --- | --- | --- | --- | --- | --- |
| Clc1ccc(/C=N/Nc2ncnc3sc4c(c23)CCN(Cc2ccccc2)C4)cc1 | 13.9% | -54.2% (active) | 22.3% | -33.5% (active) | -75.6% (active) | -59.6% (active) | 1.08% (active) | -53.2% (active) | -84.8% (active) | -86.1% (active) | 3.38% (active) | 1.43% (active) | -66.9% (active) | -65.8% (active) | 31.5% | -31.2% (active) | -81.6% (active) | -87.1% (active) | -15.5% (active) | -63.2% (active) |
| O=c1oc2ccc(-c3ccc(F)cc3F)cc2c(=O)n1-c1ccc(Cl)c(C(F)(F)F)c1 | -42.7% (active) | -18.8% (active) | -2.17% (active) | -18.8% (active) | 8.48% (active) | -19.4% (active) | -12.6% (active) | 15% | 7.66% (active) | -81.3% (active) | 14.2% | 10.1% | -26.7% (active) | -19.8% (active) | -14.3% (active) | 12% | -74% (active) | -7.49% (active) | -5.73% (active) | 21.5% |
| Cc1ccc(CSc2nc(Cl)c(C#N)c(-c3ccc(F)cc3)n2)cc1 | 87.8% | 53.5% | 86.7% | 96.4% | 86.5% | 54.6% | 62.5% | 66.5% | 78.7% | 77.3% | 75.1% | 55.7% | 113% | 96.5% | 70.2% | 81.8% | 70.2% | 71.8% | 75.3% | 87.6% |
| CC(=O)OC[C@@]1(C)C2CC[C@]3(C)C(CC=C4C5CC(C)(C)CC[C@]5(C(=O)Nc5ccccc5)CC[C@]43C)[C@@]2(C)C[C@@H](OC(C)=O)[C@@H]1OC(C)=O (stereo not given in full) | 40.2% | 40.6% | 61.1% | 32.8% | 32% | 40.1% | 42% | 39.6% | 45.7% | 45.5% | 44.9% | 12.7% | 54.3% | 60.6% | 64.2% | 52.5% | 19.9% | 41.6% | 18.5% | 50.9% |
| C=C(c1ccc(OC)c(N)c1)c1cc(C)nc2ccccc12 | 12.3% | 22.8% | 37.8% | 30.9% | -4.48% (active) | 53.8% | -29.4% (active) | 19.9% | 22.6% | -79.8% (active) | 14.9% | 11.3% | 49.9% | 10.5% | 51.4% | 24.3% | 6.83% (active) | -34.2% (active) | 63.3% | 16% |
| Cc1cccc(NC(=O)CSc2nc3ccc(F)cc3c(=O)n2-c2ccc(Cl)cc2)c1C | 63% | 21.5% | 81.6% | 26.5% | 57.9% | 26.9% | 77% | 72.5% | 34.7% | 94.7% | 69.6% | 84.3% | 65.5% | 51.8% | 18.8% | 59.1% | 57.5% | 25.7% | 87.7% | 74% |
| Cc1ccc(CSc2nc(-c3ccc(F)cc3)c(C#N)c(=O)[nH]2)cc1 | 103% | 99.1% | 98.6% | 102% | 109% | 96.7% | 87.1% | 89.8% | 100% | 131% | 101% | 91.1% | 117% | 104% | 95.1% | 101% | 95.6% | 101% | 102% | 116% |
| COc1ccc(NC(=O)Nc2ccc(OCC(=O)N=Nc3c(O)[nH]c4ccc([N+](=O)[O-])cc34)cc2)cc1 | 59.5% | 62.7% | 91.2% | 40.7% | 74% | 53.5% | 0.434% (active) | 99% | 73.1% | 112% | 91% | 95.7% | 94.5% | 56% | 107% | 63.7% | 100% | 73.3% | 107% | 118% |
| COc1ccc(CCN2C(=O)/C(=C/c3csc(C#N)n3)SC2=S)cc1 | 24.3% | 98.5% | 86.4% | 83.5% | 68.2% | -5.5% (active) | -69.8% (active) | 89% | -55.2% (active) | -75% (active) | 0.405% (active) | 1.79% (active) | 7.27% (active) | 15.8% | -3.89% (active) | 33.2% | 77.5% | -17.3% (active) | -35.3% (active) | -40.6% (active) |
| CCCCCCCCCCCCCCCCCCCC(=O)NCCc1c[nH]c2ccc(OC(=O)NOCCOCCOCCOCCOCCOCCOCCOCCOCCOCCOCCOCCOCCOCCOCCOCCOCCOCCOCCOCCOCCOCCOC)cc12 | 9.6% (active) | -23.3% (active) | -8.92% (active) | -30.7% (active) | 16% | -17.5% (active) | -83.4% (active) | 8.54% (active) | 35.4% | -100% (active) | 21.4% | 8.69% (active) | 8.02% (active) | -74.1% (active) | 12% | 16.5% | -28.5% (active) | -13.8% (active) | 6.88% (active) | -18.8% (active) |
| Cc1ccc(/C(N)=N/c2sc(-c3ccccc3)nc2-c2ccccc2)cc1 | 83.1% | 94.3% | 90.2% | 101% | 76.5% | 90.2% | 83% | 80.4% | 76.7% | 91.1% | 89% | 28.5% | 89.2% | 82.5% | 82.7% | 79.2% | 77.6% | 79.7% | 93.9% | 79.6% |
| Brc1ccc(/C=N/Nc2ncnc3sc4c(c23)CCN(Cc2ccccc2)C4)cc1 | 91.8% | 3.93% (active) | 94.1% | 103% | 14% | 67% | 90.4% | 74.2% | 48.5% | 34.8% | 47.2% | 20.9% | 38.7% | 22.1% | 66.7% | 74.2% | 58.7% | 71.4% | 56.7% | -12.1% (active) |
| O=C(c1ccc(Cl)cc1)C1[C@H](c2ccc(Br)cc2)[C@@H](c2ccccc2)NC12C(=O)Nc1ccc(Br)cc12 (stereo not given in full) | -92.7% (active) | -90.5% (active) | -59.3% (active) | -80.3% (active) | -62.5% (active) | -72.7% (active) | -82% (active) | -51.5% (active) | -80.4% (active) | -88.2% (active) | -43.2% (active) | -37.6% (active) | -95.5% (active) | -96.1% (active) | -94.8% (active) | -28.6% (active) | -97.2% (active) | -88.8% (active) | -71.3% (active) | 3.03% (active) |
| O=C1NC(=NC23CC4CC(CC(C4)C2)C3)N/C1=C\c1ccc2ncoc2c1 | -49.7% (active) | 21.4% | 3.73% (active) | 13.2% | 13.7% | 15.3% | -17.3% (active) | 10% | 14.4% | -34.4% (active) | 7.99% (active) | 12.1% | -24.3% (active) | -1.98% (active) | -52.5% (active) | 9.72% (active) | 11.2% | -49.2% (active) | 4.63% (active) | 29.4% |
| O=C(c1ccc(O)cc1)C1[C@H](c2ccccc2Br)[C@@H](c2ccccc2)NC12C(=O)Nc1ccc(Cl)cc12 (stereo not given in full) | -34.8% (active) | -7.3% (active) | 27% | 6.01% (active) | 9.99% (active) | -1.49% (active) | -47.1% (active) | -4.7% (active) | 2.9% (active) | -76.9% (active) | 32.5% | 7.61% (active) | -10.7% (active) | -57.3% (active) | -19.5% (active) | 27.7% | -6.39% (active) | 8.24% (active) | 25% | 28.4% |
| O=C(c1ccccc1)n1ccc(-c2cc3cc(Br)ccc3oc2=O)n1 | 19% | 27.5% | 31.1% | 20% | 9.4% (active) | 34.7% | 1.16% (active) | 33.9% | 16.1% | 11% | 37.3% | 19.9% | 36.8% | 32% | 45.2% | 36.5% | 24.4% | 10.5% | 2.91% (active) | -4.71% (active) |
